These results are taken from PubChem BioAssay (Tox21).

Structures are written as SMILES. Unmarked numbers belong to inactive results. Calls of active or inactive are those of the source. Unless noted, the call rests on the fitted dose curve; in most records, active means well fitted curve in the direction sought with a large enough effect in the repeat runs; inconclusive means weak or mixed curves; inactive means no such curve, though single readings can be large; an effect the other way counts as inactive or inconclusive.

Experiment [1] in a line: qHTS assay for small molecule agonists of the p53 signaling pathway (AID 651631; calls by dose curve; further: nearly all actives have a fitted effect of over 15% in size). The method in brief:
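Agonist mode screen using a stably integrated beta-lactamase gene under p53 response elements in HCT-116 cells. Compound exposure lasts 16 h at 37 °C; fluorescence intensity is measured following 2 h FRET substrate loading.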
A general note: In qHTS, concentration-response curves come from the screen itself.

Experiment [2] in a line: qHTS assay for small molecules that induce genotoxicity in human embryonic kidney cells expressing luciferase-tagged ATAD5 (AID 651632). Further: nearly all actives have a fitted effect of over 15% in size. Further: potency means the concentration at half of the fitted maximal effect. The method in brief:
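ATAD5-luc HEK293T, 2,000 cells/well; cpd or DMSO pin-transferred; 16 hr, 37C/5% CO2; Amplite 30 min RT; luminescence.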

Experiment [3] is described as follows: qHTS assay for small molecules that induce genotoxicity in human embryonic kidney cells expressing luciferase-tagged ATAD5 - cell viability (AID 651634; calls by dose curve; further: nearly all actives have a fitted effect of over 25% in size; further: potency means the concentration at half of the fitted maximal effect). The method in brief:
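Fluorescence from CellTiter-Fluor, reporting protease activity within live cells, served as the viability read-out. HEK293T cells carrying luciferase-tagged ATAD5 had been treated with compound for 15.5 hr at 37C.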

Experiment [4] is described as follows: qHTS assay for small molecule disruptors of the mitochondrial membrane potential - cell viability (AID 720634; calls by dose curve;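 further: human HepG2 liver cancer cells; series mostly up to about 83 µM; nearly all actives have a fitted effect of over 20% in size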). The procedure, abridged:
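Cells: HepG2, 2,000/well, attached overnight. Compound 1 hr, 37 C/5% CO2. +m-MPI dye, +CellTiter-Glo 30 min RT. Readout: luminescence (ATP).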

Experiment [5] is described as follows: qHTS assay for small molecule disruptors of the mitochondrial membrane potential (AID 720635). Further: potency means the concentration at half of the fitted maximal effect. The method in brief: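 HepG2 cells (2,000/well) attached overnight at 37C, then took compound for 1 hr at 37C, 5% CO2. Mito-MPS dye was added for 30 min; fluorescence was read at 490/535 nm (monomers) and 540/590 nm (aggregates).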
The nature of experiment [6]: qHTS assay to test for compound auto fluorescence at 590 nm (red) in HepG2 cells (AID 720674). The method in brief: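 Intrinsic compound fluorescence in the red window (Ex/Em 540/590 nm) is measured in attached HepG2 cells exposed for 1 hr, DMSO vehicle as baseline, benchmarked to Rose Bengal sodium.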
A short description of experiment [7]: qHTS assay to test for compound auto fluorescence at 535 nm (green) in HepG2 cells (AID 720675).
Experiment [8] is described as follows: qHTS assay to test for compound auto fluorescence at 460 nm (blue) in HEK293 cells (AID 720678). The procedure, abridged:
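HEK293, 2,000 cells/well, 10% dialyzed FBS; attach 4-5 hr 37C; pin compound or DMSO; o/n 37C/5% CO2; fluorescence 405/460 nm; triamterene-equivalent units.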

Experiment [9] can be described thus: qHTS assay to test for compound auto fluorescence at 590 nm (red) in HEK293 cells (AID 720679). The method in brief:
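Intensity at 540nm excitation and 590nm emission is reported as Rose Bengal sodium-equivalent autofluorescence. Measurements followed overnight exposure (37C, 5% CO2) of HEK293 cells, 2,000 per well, to 23 nL compound.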

Experiment [10] in a line: qHTS assay to test for compound auto fluorescence at 460 nm (blue) in HEK293 cell free culture (AID 720681). The procedure, abridged:
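Test compounds were pinned into cell-free culture medium (DMEM with 10% FBS) and fluorescence was read directly at Ex/Em 405/460 nm. Signals were expressed as fluorescence equivalents of triamterene, with DMSO vehicle as control.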

A short description of experiment [11]: qHTS assay to test for compound auto fluorescence at 535 nm (green) in HEK293 cell free culture (AID 720682). The procedure, abridged: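 No cells present: wells hold DMEM supplemented with 10% FBS, into which compound or vehicle is pinned. Green emission is then recorded (485 nm excitation, 535 nm emission) and scaled to fluorescein.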
Experiment [12] in a line: qHTS assay to test for compound auto fluorescence at 590 nm (red) in HepG2 cell free culture (AID 720684). The method in brief: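 Red fluorescence (540 nm excitation, 590 nm emission) was measured after compound transfer into cell-free MEM supplemented with 10% FBS. Values are equivalencies against Rose Bengal sodium.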
The nature of experiment [13]: qHTS assay to test for compound auto fluorescence at 460 nm (blue) in HepG2 cell free culture (AID 720685). The method in brief:
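Compound (23 nL) or DMSO pinned into cell-free MEM with 10% FBS; blue fluorescence read at 405/460 nm excitation/emission, expressed as auto-fluorescence equivalency to triamterene.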

Experiment [14] in a line: qHTS assay to test for compound auto fluorescence at 535 nm (green) in HepG2 cell free culture (AID 720686).
Experiment [15] in a line: qHTS assay to test for compound auto fluorescence at 460 nm (blue) in HepG2 cells (AID 720687). The procedure, abridged:
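Cells (2,000/well in MEM with 10% FBS) attached overnight at 37 C, then were exposed to compound or DMSO for 1 hr at 37 C, 5% CO2. Fluorescence read at Ex/Em 405/460 nm, expressed as triamterene-equivalent signal.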

Experiment [16] addresses Glucocorticoid receptor (Homo sapiens) (UniProt P04150). Description: qHTS assay to identify small molecule agonists of the glucocorticoid receptor (GR) signaling pathway (AID 720691; active means well fitted activation curve with a large enough effect in the signal ratio in the repeat runs, not every such curve was filed as active; inconclusive means weak or mixed curves, or effect the other way; inactive means no such curve, though single readings can be large or run the other way; the % refers to the signal ratio; further: potency means the concentration at half of the fitted maximal effect). The procedure, abridged: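 Fluorescence intensity from LiveBLAzer B/G FRET substrate (2 h, room temperature) reports beta-lactamase expression driven by the glucocorticoid response element in GR-bla HeLa cells after 18 h compound exposure at 37 C.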

Experiment [17] shares this target. Description: qHTS assay to identify small molecule antagonists of the glucocorticoid receptor (GR) signaling pathway (AID 720692; active means well fitted inhibition curve with a large enough effect in the signal ratio in the repeat runs, not every such curve was filed as active; inconclusive means weak or mixed curves, or effect the other way; inactive means no such curve, though single readings can be large or run the other way; the % refers to the signal ratio; further: potency means the concentration at half of the fitted maximal effect). The method in brief: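 HeLa GR-bla cells; cmpd + dex 5 nM final, 18 h 37 C; LiveBLAzer B/G FRET substrate 2 h RT; fluorescence intensity read. Antagonist mode, qHTS.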
A short description of experiment [18]: qHTS assay for small molecule agonists of the p53 signaling pathway - cell viability (AID 651633; calls by dose curve;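 further: p53RE-bla HCT reporter cells with a stable beta-lactamase p53 reporter; series mostly up to about 83 µM; nearly all actives have a fitted effect of over 30% in size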). The method in brief: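 p53RE-bla cells, seeded at 4,000 per well and rested 5 h at 37 C/5% CO2, received compounds in DMSO for 16 h at 37 C. CellTiter-Glo was then added, and luminescence was read after 30 min at room temperature to gauge cytotoxicity.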
Experiment [19] is described as follows: qHTS assay to test for compound auto fluorescence at 535 nm (green) in HEK293 cells (AID 720680).
Experiment [20] in a line: qHTS assay to test for compound auto fluorescence at 590 nm (red) in HEK293 cell free culture (AID 720683). The procedure, abridged:
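Tox21 10K library compounds were pinned into cell-free DMEM with 10% FBS and fluorescence was read at excitation 540 nm. Activity is expressed as Rose Bengal sodium equivalency.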
On the % scale 0 is the no-effect control and ±100 the full control effect.

Glucocorticoid receptor (Homo sapiens), sequence (P04150 whole entry, looked up): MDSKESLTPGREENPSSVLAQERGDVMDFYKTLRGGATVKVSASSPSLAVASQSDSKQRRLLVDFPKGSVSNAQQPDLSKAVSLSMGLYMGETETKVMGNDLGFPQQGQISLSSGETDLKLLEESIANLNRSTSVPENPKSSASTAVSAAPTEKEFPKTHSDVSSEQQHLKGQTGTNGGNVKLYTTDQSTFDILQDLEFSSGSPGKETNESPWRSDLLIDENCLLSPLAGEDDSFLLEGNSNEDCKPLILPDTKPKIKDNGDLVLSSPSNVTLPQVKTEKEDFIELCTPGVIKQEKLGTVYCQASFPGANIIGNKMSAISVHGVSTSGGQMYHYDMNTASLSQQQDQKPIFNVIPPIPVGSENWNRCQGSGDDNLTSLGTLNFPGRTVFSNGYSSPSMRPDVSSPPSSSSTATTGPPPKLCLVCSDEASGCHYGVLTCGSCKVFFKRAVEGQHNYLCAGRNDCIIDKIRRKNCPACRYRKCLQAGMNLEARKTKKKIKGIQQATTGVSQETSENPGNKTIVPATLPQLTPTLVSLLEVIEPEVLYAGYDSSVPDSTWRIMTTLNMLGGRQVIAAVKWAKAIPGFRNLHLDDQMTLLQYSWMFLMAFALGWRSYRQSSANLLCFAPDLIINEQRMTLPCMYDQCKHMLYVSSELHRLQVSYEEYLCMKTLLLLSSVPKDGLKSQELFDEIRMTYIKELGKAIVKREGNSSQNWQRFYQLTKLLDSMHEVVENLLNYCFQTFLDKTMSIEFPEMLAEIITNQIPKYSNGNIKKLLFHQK

`Cc1nc2ccccc2s1`: the Potency entry in [1], in experiment [2], in experiment [3], in experiment [4], in [5] and in experiment [8] was “inactive” in each case. In addition, the Potency entry in experiment [10], in experiment [13], in [15], in experiment [16] and in [17] was “inactive” each time. Further, the call in experiment [6], in experiment [7], in experiment [9], in [11], in experiment [12] and in experiment [14] was inactive.
Take `CN(C(=O)C(Cl)Cl)c1ccc(OC(=O)c2ccco2)cc1`: the Potency result in experiment [1], in experiment [2], in experiment [18], in experiment [3], in experiment [4] and in experiment [8] was “inactive” in each case. Further, the Potency entry in [13], in experiment [15] and in experiment [17] was “inactive” in each case. Also, the outcome in [6], in experiment [9], in [19], in [11], in experiment [20] and in experiment [12] was inactive. Besides, the molecule was classed as inactive in experiment [14].
Regarding `CC1(C)O[C@@H]2C[C@H]3[C@@H]4CCC5=CC(=O)C=C[C@]5(C)[C@H]4[C@@H](O)C[C@]3(C)[C@]2(C(=O)CO)O1`, the Potency entry in experiment [1], in [18], in experiment [3], in experiment [4], in experiment [8] and in [13] was “inactive” throughout. Moreover, the Potency entry in [15] was “inactive”. The Potency in experiment [2] was 11.9 nM (active); in [16], 30.1 nM [inconclusive] (active). In addition, the call in experiment [6], in [7], in experiment [19], in experiment [11], in experiment [20] and in experiment [12] was inactive. Moreover, the call in [14] was inactive.
As for `CO[C@H]1C=CO[C@@]2(C)Oc3c(C)c(O)c4c(O)c(c5c(c4c3C2=O)=NC2(CCN(CC(C)C)CC2)N=5)NC(=O)/C(C)=C\C=C/[C@H](C)[C@H](O)[C@@H](C)[C@@H](O)[C@@H](C)[C@H](OC(C)=O)[C@@H]1C`, the Potency result in experiment [1], in experiment [2], in [18], in [4], in [8] and in experiment [13] was “inactive” each time. Besides, the Potency result in experiment [15] and in experiment [16] was “inactive” each time. Moreover, the Potency in experiment [3] is 53300 nM (active). In addition, the result in experiment [6], in experiment [7], in experiment [19], in experiment [11], in experiment [20] and in experiment [12] was inactive. Moreover, the molecule was classed as inactive in experiment [14].
Regarding `O=C(/C=C/c1ccccc1)OCCCc1ccccc1`, the Potency entry in experiment [1], in experiment [2], in experiment [3], in [4], in [5] and in [8] was “inactive” each time. The Potency result in experiment [10], in experiment [13], in [15] and in experiment [16] was “inactive” in each case. The outcome in experiment [6], in experiment [7], in [19], in experiment [11], in experiment [12] and in [14] was inactive.
Consider `O=S1OCCO1`, for which the Potency entry in experiment [1], in experiment [2], in experiment [18], in experiment [3], in experiment [8] and in [10] was “inactive” each time. The Potency result in experiment [13] and in experiment [15] was “inactive” in each case. In addition, the molecule was classed as inactive in experiment [6], in experiment [7], in [9], in [19], in experiment [11] and in experiment [20]. The molecule was classed as inactive in experiment [12] and in experiment [14].
As to `CCOC(=O)[C@@H](C)Oc1ccc(Oc2nc3ccc(Cl)cc3o2)cc1`, the Potency entry in [1], in [2], in [3], in experiment [4], in experiment [5] and in experiment [8] was “inactive” each time. Moreover, the Potency entry in [10], in experiment [13], in [15] and in experiment [16] was “inactive” throughout. The outcome in experiment [6], in experiment [7], in experiment [9], in [19], in experiment [11] and in [12] was inactive. For the same molecule, the call in experiment [14] was inactive.
In the case of `C[C@]12CCC(=O)C=C1C=C[C@@H]1[C@@H]2CC[C@@]2(C)[C@H]1CC[C@@]21CCC(=O)O1`, the Potency result in experiment [1], in experiment [2], in experiment [3], in [4], in experiment [5] and in [8] was “inactive” each time. The Potency result in experiment [10], in [13], in [15] and in experiment [16] was “inactive” each time. In addition, the molecule was classed as inactive in experiment [6], in experiment [7], in experiment [19], in experiment [11], in experiment [20] and in experiment [14]. Besides, the Potency in experiment [17] is 10700 nM (active).
`Fc1ccccc1[C@@H](F)COC1CCC(Nc2ncnc3[nH]ncc23)CC1` (stereo partly specified): the Potency result in [1], in experiment [2], in experiment [18], in experiment [4], in experiment [8] and in experiment [10] was “inactive” each time. The Potency result in [13] and in experiment [15] was “inactive” in each case. Moreover, in [5], the Potency was 2730 nM (active). The molecule was classed as inactive in experiment [6], in experiment [7], in experiment [9], in experiment [19], in experiment [11] and in [20]. Moreover, the outcome in experiment [12] and in [14] was inactive.
Turning to `C[C@@H]1C[C@H]2[C@@H]3CCC4=CC(=O)C=C[C@]4(C)[C@@]3(F)[C@@H](O)C[C@]2(C)[C@H]1C(=O)CO`, the Potency entry in experiment [1], in experiment [2], in [18], in [4], in experiment [5] and in experiment [8] was “inactive” each time. Also, the Potency entry in [10], in experiment [13] and in [15] was “inactive” each time. For the same molecule, the outcome in [6], in [7], in experiment [9], in experiment [19], in experiment [11] and in experiment [20] was inactive. Besides, the molecule was called inactive in experiment [14]. For the same molecule, in experiment [16], the Potency is 8.5 nM [inconclusive] (active).
Consider `C[N+]1(C)CCC(=C(c2ccccc2)c2ccccc2)CC1`, for which the Potency result in experiment [1], in experiment [2], in [18], in experiment [4], in [16] and in experiment [17] was “inactive” throughout. The fluorescence, relative to Rose Bengal in experiment [6] is -0.257% [at 18.6 µM]. For the same molecule, the fluorescence, % of triamterene in experiment [8] is 0.577% [at 18.6 µM]. In addition, the fluorescence, % of fluorescent control was -0.153% [at 18.6 µM] in [9]; -0.269% [at 18.6 µM] in [10]; -0.165% [at 18.6 µM] in [20]; -0.143% [at 18.6 µM] in [13]; 0.0159% [at 18.6 µM] in experiment [15]. Moreover, the activity change in experiment [11] was -0.0334% [at 18.6 µM]. For the same molecule, the fluorescence, % of Rose Bengal in experiment [12] was 0.107% [at 18.6 µM]. In addition, in experiment [14], the fluorescence, % of fluorescein control was 0.0841% [at 18.6 µM].
